The campaign covered roughly 31,000 sequences. About 1,400 (4.5%) were called active.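 The calls were made as follows: active = median seed-adjusted z-score above 1 or below -1; inactive = the rest.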 The full list was thinned out, with actives kept by preference.

This assay in a line: Novel Modifiers of Survival Motor Neuron (SMN) Protein: Gene Identification via Genome-wide siRNA Screen. The conditions noted are these: HEK293T SMN2-luciferase reporter, siRNA knockdown, 72 h; actives lie on both sides. The method in brief:
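Each of three siRNAs per gene is reverse-transfected (1 pmol) into reporter HEK293T cells whose luciferase output tracks SMN protein level. After 72 h culture, ONE-Glo luminescence is control-normalized, log10-transformed and MAD-standardized; Common Seed Analysis deprioritizes seed-driven hits.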
In the case of GACGGAAAGACUUACGUUATT against EIF2AK2, the median seed-adjusted z-score was 0.419 (inactive). In the case of AGCUCGUACUGUUCCAAUATT against MMP19, the median seed-adjusted z-score was 0.43 (inactive). On to GGACCACAGACAUAGUAGATT against NCOA5, for which the median seed-adjusted z-score is 0.947 (inactive). For GUCACUUCAUGGGCAAGAATT against NMB, the median seed-adjusted z-score was 0.746 (inactive). Take GGAACACGCAUGUCUGGAATT against NOS1: the median seed-adjusted z-score was 0.0195 (inactive). As for GCUAUUGAAAGUACACCUATT against NARG1, the median seed-adjusted z-score is -1.02 (active). Then CGUAUACUAUUAUCACGUUTT against ATP6V0A1, with 0.103 (inactive); and GAAGAGUGCUUGAAAUUUUTT against GFRA1, with 0.125 (inactive). Then GAUGUACCUUGAUACAGUATT against IDH3A, with 0.137 (inactive); and CGCUUAAGCCUUCCAACAATT against POLR2A, with -3.81 (active). Regarding GUAGGACCCUAAUAUCGAUTT against TEP1, the median seed-adjusted z-score was -0.495 (inactive). The value for GGUUCGGCAUGAGUGUGAATT against ZNF187 was 0.419 (inactive); that for GGACAUCUAUGUUAUAUGUTT against TRIM65 was -0.599 (inactive).

Regarding GAUCAGGUGCUGUUCCAUATT against DGAT2L3, the median seed-adjusted z-score is 0.247 (inactive). As for CGUCAAUUCCGGUACACUUTT against PIGM, the median seed-adjusted z-score is 1.36 (active).

As for GGAGAAAAACUAUAUGAAUTT against ZNF585B, the median seed-adjusted z-score is 0.158 (inactive).

Regarding GAAACGAUAUGAAUGUAAATT against ZNF491, the median seed-adjusted z-score was 0.0642 (inactive). Turning to GCAACGGGUUUGGAGUCAATT against KRT75, the median seed-adjusted z-score is 0.0773 (inactive). For the sequence CGAUAUGAUUGGCCAGAGATT against GIPC3, the median seed-adjusted z-score was -0.27 (inactive). For GGUCAUGAUUGCUAUCCUUTT against TAAR9, the median seed-adjusted z-score was -1.07 (active).

With GAGUGGAGCGUACAUCCUATT against ZXDA, the median seed-adjusted z-score was -0.0748 (inactive).

Take CAAGAAAACCAGAAUGGAATT against SERPING1: the median seed-adjusted z-score is -0.244 (inactive). The value for CCAUUUCCAGAGGCCCAGATT against SLC22A12 was -0.148 (inactive). CCAGAAACGUACACCUGAUTT against COX7B: the median seed-adjusted z-score is -1.16 (active). GGAUAAGGACGACCAGAUUTT against HPCAL4: the median seed-adjusted z-score was 0.282 (inactive). Consider CAACCAUGUUCAGUAUAGATT against SPINK9, for which the median seed-adjusted z-score is 0.392 (inactive).

For CAGUCAAUGUUGUUCAGUUTT against GARS, the median seed-adjusted z-score is 0.138 (inactive). For GAGACUGCACAACACGAUATT against TMEM11, the median seed-adjusted z-score is -0.00121 (inactive).

Take GCGCAGCCUUUAGAGGAUATT against UBE2J1: the median seed-adjusted z-score is -1.2 (active). With GGUUCUUCCCGUUGUCUUUTT against TOMM22, the median seed-adjusted z-score is 0.486 (inactive).

As for GGACAGCUAUGACUCGGAUTT against DOC2A, the median seed-adjusted z-score was 0.299 (inactive).

As to CUCUCUCUCUACGAACAUUTT against TCF7, the median seed-adjusted z-score is -0.338 (inactive).

Take CCUCAAUACUCCGCAAAUATT against NMNAT2: the median seed-adjusted z-score is -1.58 (active).

With GGAGAUACAUCACCGAGAATT against ELMO3, the median seed-adjusted z-score is -0.0898 (inactive). Turning to AAACGAUGUUGAUGUCCAATT against ATP6V1E1, the median seed-adjusted z-score was -0.312 (inactive). Then CUAUGAGGAAUGUCGCAGATT against XPO1, with 1.12 (active); and GUAUGAGUGUGACCGGGAATT against MRC2, with -1.34 (active); and GCAUACGAUUUUAAGCGGATT against PTEN, with -0.408 (inactive).

Consider CUGAUUCAAGAGAAGAUUATT against SMARCAL1, for which the median seed-adjusted z-score is -0.145 (inactive). For GGUUCAUACAGACUCUUAUTT against PJA2, the median seed-adjusted z-score was 0 (inactive). With GAUGAUUCGUUGGUAUCUATT against GRIA2, the median seed-adjusted z-score is -1.02 (active). On to GAAUUGGAGAGGCAACAAATT against LMO7, for which the median seed-adjusted z-score was 0.417 (inactive). Then GCACAAUUGAAAACUUCAATT against CYSLTR2, with 0.0461 (inactive). Then GCCUGGGUCAAAUACAGUATT against KLHL20, with -0.0828 (inactive); and CAACGAUCCCUGUACCAGUTT against GABBR2, with -0.038 (inactive); and GGUUGAAGCUUACUCCGGATT against DHX9, with -0.687 (inactive). The value for GGCUCUCUGUCAACUAUGATT against MGC21874 was -0.354 (inactive); that for CGAAGAAUCUUCCGAAGAATT against EIF2AK1 was -0.546 (inactive). As to GGAGCGCAAGAUCACCUUATT against SSTR1, the median seed-adjusted z-score is 0.285 (inactive).

On to GCCGCCAAGUAAAGCCUUATT against HSPB1, for which the median seed-adjusted z-score was 0.693 (inactive). With GCAUCGUCACUGUCAUGAATT against ITPR3, the median seed-adjusted z-score is -1.28 (active). Then CCAGGCAAAUAGUGAAGAATT against VAX1, with 0.937 (inactive). Take CUUCAUCUUUUACACCAUUTT against SLC35B2: the median seed-adjusted z-score is -0.313 (inactive).

As for GCUCGGACUUCAACAACUATT against PPAP2C, the median seed-adjusted z-score is -1.12 (active). On to GAUUGGACCUAACAAUGGATT against NEIL3, for which the median seed-adjusted z-score was 0.0736 (inactive). For the sequence AUGUGCACCUGACUACUCATT against KRT35, the median seed-adjusted z-score is -0.1 (inactive). On to CCACAUUUGUGACGCAAAATT against TPSAB1, for which the median seed-adjusted z-score was 0.197 (inactive). Consider CCGUAAACAUAUGACUAAATT against ZBTB11, for which the median seed-adjusted z-score is -0.105 (inactive). As for CCGUUGCUAUGAACAAGUUTT against B4GALT3, the median seed-adjusted z-score is -0.138 (inactive).

On to GGAAGACUAGGAAUCGGAATT against NYX, for which the median seed-adjusted z-score was 0.0685 (inactive). Then GGCUCUACGGUUUCAAGAUTT against CSNK2B, with -1.62 (active); and GAAUCACUCUUUGACAACATT against SLC2A13, with -0.0451 (inactive). Consider GCCUUAUGAUGGAAGAGAUTT against EYA2, for which the median seed-adjusted z-score is 0.111 (inactive). For the sequence CUGCUCUAAUUACACCGUATT against CILP, the median seed-adjusted z-score is 0.0436 (inactive). Then CCGACUACUCCAACGAGAATT against MASP2, with -0.137 (inactive); and GGACAUCGCUAAACAGUUATT against TBC1D1, with -0.359 (inactive); and GGACGAAUGAGUUCCAGUUTT against PCDHB8, with 1.15 (active). GCGACUUCAUGAUAGCAUATT against CAMK2D: the median seed-adjusted z-score is 0.0676 (inactive). AUAGUUGACUAUUCUGAAATT against CCL18: the median seed-adjusted z-score was 0.169 (inactive). For the sequence GGGUCAUGCAGCAUCAAUATT against ITGAM, the median seed-adjusted z-score was -1.56 (active). Consider GCCCAUUGACUAUUACUUUTT against AR, for which the median seed-adjusted z-score is -0.559 (inactive). As for GCCCUUUACAUACUCUUCATT against IL23R, the median seed-adjusted z-score was 0.512 (inactive). The value for CCUGCCCAAUGUGACCUUUTT against MRC2 was -1.34 (active); that for GGAGUAACUGAGAUAGAAATT against AGPAT3 was 0 (inactive); that for AGACCAUUGAGACCCGGAATT against PRPH was 0 (inactive). As for GAAUGCUGUUUAUCUUAAUTT against PNPLA1, the median seed-adjusted z-score was 0.00692 (inactive).

For GCAUAUUCCGGUGAUAACUTT against RAB6C, the median seed-adjusted z-score was -1.08 (active). For GCCUCAGUCUUUGCAGUCUTT against CDCP2, the median seed-adjusted z-score was 0.0708 (inactive).

With CAGCAGAACGUGUACGAGATT against ZBTB7A, the median seed-adjusted z-score was -0.344 (inactive). CAACAUGCCCAUUCGCUUUTT against ADIPOQ: the median seed-adjusted z-score was 0.557 (inactive). Consider GACGUAACAUCAACAGAUATT against SV2B, for which the median seed-adjusted z-score is -0.43 (inactive).

For CAACCACUGUGAGACGAAATT against MFGE8, the median seed-adjusted z-score is 0.0367 (inactive).

In the case of GGUUCCGAAUCUAUUCCAATT against PLTP, the median seed-adjusted z-score was 1.09 (active). Then CCGUCUAUAUGGAGUCUUUTT against ROR1, with -0.0044 (inactive). Take GCCUAUUAUGGACAACAAUTT against IKZF2: the median seed-adjusted z-score was 0.514 (inactive). In the case of UGGACUUCGUGGUUCAGCATT against SULT1A1, the median seed-adjusted z-score is -0.26 (inactive). Regarding GGAAGGUGAUUGAUCCUAATT against HNRNPD, the median seed-adjusted z-score was 0.504 (inactive).

As for GUGCUCGAAUGAUAACUAUTT against RAB2A, the median seed-adjusted z-score was -0.038 (inactive). Then GCAGCAUGAGAAUGUCAAATT against GPD1, with 0.558 (inactive); and GGAUGAAGAACGAAUGGUATT against ENDOD1, with -0.138 (inactive); and GGACUACUAUGCCACUGCUTT against SSTR4, with -0.00217 (inactive).

Turning to CAAACGGGCUCAUCAUAAUTT against MAX, the median seed-adjusted z-score is 0.0949 (inactive). Take GUUUCACCAUCGUUCGUGATT against PROKR2: the median seed-adjusted z-score is 0.328 (inactive). Turning to GCUCCAACCUCGAAGUAGATT against ACVR2B, the median seed-adjusted z-score is 0.824 (inactive). On to CGAGCUACACUGUCCACUUTT against CSGLCA-T, for which the median seed-adjusted z-score was 0.146 (inactive). In the case of CUGCGGACCCAAUACAUGATT against ARID3A, the median seed-adjusted z-score was -1.11 (active). Then AGAGUGGAUUUGUACCAAATT against RAB39B, with 0.485 (inactive).

In the case of CGUAAAUCCCUAAUCUUUATT against FOXJ1, the median seed-adjusted z-score is -0.553 (inactive).

Turning to GGUUGAAAAGGAGUGCAAATT against CACYBP, the median seed-adjusted z-score was -0.33 (inactive).

As for GCUUGCACUUAAUCUCACATT against LAMB2, the median seed-adjusted z-score was 1.12 (active). For the sequence GCUCGUAAACUAGCUAAUATT against RCOR3, the median seed-adjusted z-score is 0.0446 (inactive). Then AGUUACUACCUUAUCCUCATT against POU2F2, with 0.163 (inactive). CCAUUGACAAUUCAACUUATT against ST8SIA1: the median seed-adjusted z-score was -0.25 (inactive). On to GAAGAAACUUGUGAACGAATT against MX1, for which the median seed-adjusted z-score was -1.49 (active). GGACAAUGUUGGGAAUAGATT against GPATCH2: the median seed-adjusted z-score was 0.0828 (inactive). Consider GGUCAUAGCCUACUGUCUATT against SLC32A1, for which the median seed-adjusted z-score was -0.251 (inactive). Take ACGCAGAUUUCUACAGAAATT against COX6C: the median seed-adjusted z-score was -0.0449 (inactive). For GCAUAUGAUUUUAUGGUAATT against FBXW7, the median seed-adjusted z-score is 0 (inactive). The value for GCCGUAUAAGUGUCAAGCATT against ZNF57 was 0 (inactive).
